Experimental findings from PubChem BioAssay AID588726 (The Scripps Research Institute Molecular Screening Center, 2011) are described below.

Molecules are shown by their SMILES. The campaign covered roughly 360,000 compounds. About 8,200 (2.3%) were called active. Rule as the data show it: active = inhibition above about 27%; inactive = the rest. Many of the other results were omitted from the sample, so actives are more common in it than they were.

In the assay the target is Fructose-bisphosphate aldolase (Mycobacterium tuberculosis (strain ATCC 25618 / H37Rv)) (UniProt P9WQA3). The experiment in a line: Mtb FBA enzyme inhibitors, primary screen, biochemical, fluorescence, strain H37Rv (AID 588726).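 Also: 0% = vehicle and 100% = reference inhibitor.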 Conditions: purified M. tuberculosis FBA, fluorescence read-out, at 1 µM, active compounds read high.
Sequence of Fructose-bisphosphate aldolase (Mycobacterium tuberculosis (strain ATCC 25618 / H37Rv)) (P9WQA3 whole entry, looked up): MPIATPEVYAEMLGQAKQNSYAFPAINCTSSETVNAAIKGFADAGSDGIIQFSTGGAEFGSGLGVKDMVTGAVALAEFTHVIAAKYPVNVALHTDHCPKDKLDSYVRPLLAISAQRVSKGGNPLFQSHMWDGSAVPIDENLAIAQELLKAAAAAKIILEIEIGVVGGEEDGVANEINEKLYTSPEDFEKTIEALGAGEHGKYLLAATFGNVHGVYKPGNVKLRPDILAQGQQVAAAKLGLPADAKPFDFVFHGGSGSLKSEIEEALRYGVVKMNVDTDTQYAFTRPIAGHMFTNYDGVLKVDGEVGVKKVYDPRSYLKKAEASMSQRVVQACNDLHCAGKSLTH
With `CC(C)=CCN1CCN(Cc2ccc(Oc3ncccn3)cc2)CC1CCO` (centres undefined), the inhibition is 0.18% (inactive). The same measure for `COCCCNC(=O)CC1C[C@H](C(=O)N2CCCCC2)[C@@]2(CCc3ccccc3)c3[nH]c4ccccc4c3CCN2C1=O` (some centres undefined): 0.45% (inactive); for `CCc1c(C)c2ccc(OC3CCCCC3=O)cc2oc1=O` (centres undefined): 90.5% (active). The figure for `O=c1[nH]c2ccccc2n2c(-c3ccccc3)nnc12` is 4.09% (inactive); for `CCc1ccccc1NC(=O)CCOc1ccccc1` it is 0.8% (inactive); for `COc1cc(OC)cc(C(=O)N[C@H](C(=O)Nc2nc3ccccc3[nH]2)C(C)C)c1` it is -0.55% (inactive). The figure for `O=P(O)(CP(=O)(c1ccccc1)c1ccccc1)c1ccccc1O` is -1.86% (inactive). As to `O=c1c(-c2ccccc2)coc2cc(O)ccc12`, the inhibition is 32.2% (active). The same measure for `c1ccc(-c2cn3c(n2)CCc2ccc4cccnc4c2-3)cc1`: 6.65% (inactive); for `COc1ccc(C)cc1NC(=O)c1cc(-c2ccccc2)nc2c1cnn2C(C)C`: 1.87% (inactive).

For `CC(=O)NC12CC3CC(C1)CC(C(=O)N1CCN(S(=O)(=O)c4cccs4)CC1)(C3)C2`, the inhibition was -0.81% (inactive). The same measure for `Cc1ccc(NC(=O)c2cccnc2C(=O)Nc2ccc(C)cc2)cc1`: 4.35% (inactive); for `C[C@H](NC(=O)c1ccccc1Cl)C(=O)OCCOc1cccc(Cl)c1`: 4.6% (inactive); for `COc1ccc(-c2[nH]ncc2CN(C)Cc2cc(C)[nH]n2)c(F)c1`: -3.53% (inactive). The same measure for `Nc1ccc(-c2nnc(-c3ccc(-c4ccccc4)cc3)o2)cc1`: 62.9% (active); for `COc1cc2c(cc1OC)C1C(=O)c3cc(OS(C)(=O)=O)c(OC)cc3C1N(C)C2=O` (centres undefined): 3.73% (inactive); for `CC(C)(C)NC(=O)NC(=O)COC(=O)C1(C)CC1(Cl)Cl` (centres undefined): 0.89% (inactive). With `Brc1cnc(N2CCCC2)nc1N1CCCCC1`, the inhibition was 4.23% (inactive). As for `COc1ccc2c(c1)c(=Cc1ccc(N(C)C)cc1)c1cc(-c3ccccc3)[n+](C)n12`, the inhibition was -16.1% (inactive). The figure for `Clc1nc(NC2CCCC2)nc(N2CCOCC2)n1` is 2.59% (inactive); for `CCN1CCN(C(=O)c2cc3cc4ccc(OC)cc4nc3s2)CC1` it is 43.9% (active). The same measure for `Cc1ccc(Cc2c(-c3ccc(C)cc3)nc3c4ccccc4ccn23)cc1`: 4.37% (inactive); for `CN=C1C=C/C(=N/N=c2\ccn(O)cc2C)C=C1C`: -28.4% (inactive).

Turning to `Nn1c(SCC(=O)Nc2nccs2)nncc1=O`, the inhibition is -1.98% (inactive). The same measure for `CCCCCCN1C[C@H](O)[C@@H](n2cc(C3CC3)nn2)C[C@@H]1c1ccc(Cl)cc1`: 0.57% (inactive). The figure for `COc1cc(C(F)(F)F)nc2c(Br)c(C(C)(C)C)nn12` is 36.7% (active); for `S=c1[nH]nc(Nc2ccccc2)s1` it is 3.65% (inactive). In the case of `CC(Sc1sc(=S)sc1SC(C)C(=O)O)C(=O)O` (centres undefined), the inhibition was -1.78% (inactive). The same measure for `CC1CCN(C(=O)Cn2cc(C(=O)c3ccco3)c3ccccc32)CC1`: -0.4% (inactive); for `O=c1cc(-c2ccccc2)[nH]c2cc(F)ccc12`: 5.51% (inactive); for `CCOC(=O)c1c(N)n(CCN2CCOCC2)c2nc3ccccc3nc12`: 113% (active). The same measure for `Cc1ccc(S(=O)(=O)n2oc(=O)c(C3CCCCC3)c2N)cc1`: -0.6% (inactive); for `COc1ccc(C2CC(c3cccs3)=NN2C(=O)CSc2nnc(N)s2)cc1OC` (centres undefined): 3.05% (inactive). The figure for `COc1ccc(CNC(=O)CN(C(=O)c2csnn2)c2cnc3ccccc3c2)cc1` is 3.6% (inactive); for `COc1cc2c(cc1OC)C(C)N(S(=O)(=O)c1cnc(Cl)c(Cl)c1)CC2` (centres undefined) it is -4.46% (inactive).

For the molecule `CCOc1ccc(C(=O)CCC(=O)NC2=NCCS2)cc1`, the inhibition is -2.69% (inactive).

`Cc1cc(C)cc(NC(=O)CSCc2cnn(-c3ccccc3)c2-n2cccc2)c1`: the inhibition is -1.78% (inactive). The same measure for `CCOC1CS(=O)(=O)CC1OCC` (centres undefined): -0.21% (inactive); for `COc1cc(OC)c(C2=NOC(C(=O)Nc3c(C)n(C)n(-c4ccccc4)c3=O)C2)cc1Cl` (centres undefined): -0.74% (inactive). With `O=C1NCC(Nc2ccccc2)C(=O)N1` (centres undefined), the inhibition is -2.44% (inactive).

Turning to `C=C(C)Cn1c(C)cc(C)c(S(=O)(=O)c2ccccc2C)c1=O`, the inhibition was -0.53% (inactive). In the case of `CCOC(=O)c1c(C)oc2cc(Sc3ccccc3)c(O)c(O)c12`, the inhibition is -6.47% (inactive). The figure for `CCOC(=O)c1ccc(-c2ccc3ncnc(N(C)Cc4sccc4C)c3c2)o1` is 171% (active); for `Cc1ccccc1N1C(=O)C(Oc2ccc(Cl)cc2)C1CNCC1CCCO1` (centres undefined) it is -3.19% (inactive); for `Cc1ccnc(NC(=O)C2CCN(S(=O)(=O)c3c(C)c(C)cc(C)c3C)CC2)c1` it is 1.99% (inactive).

Take `COC(=O)c1cn(C(=O)c2ccc(Cl)cc2)c2ccccc12`: the inhibition is -0.26% (inactive). The same measure for `COc1ccc(C(C)=O)cc1CSc1nc2nc(C)cc(C)n2n1`: -0.02% (inactive); for `O=C(NCc1cccc(Cl)c1)C1=CC=CN2CCS(=O)(=O)N=C12`: 30.5% (active); for `CN1OC(COC(=O)c2ccc(Cl)cc2)CC1c1ccccc1` (centres undefined): 0.19% (inactive). The same measure for `COc1ccc2cc(C(=O)C3CCCN(C(=O)c4sc(C)nc4C)C3)ccc2c1` (centres undefined): 162% (active). The same measure for `CCOC(=O)C1CCN(C(=O)Cc2c(C(=O)O)[nH]c3ccccc23)CC1`: 3.52% (inactive); for `Cc1csc2nc(O)c(C(=O)NCCN3CCOCC3)c(=O)n12`: 0.68% (inactive). As to `CC(=O)NCCC(=O)Nc1nc(C)c(Cc2ccc3c(c2)OCO3)s1`, the inhibition is -0.89% (inactive).

`COc1ccc(CNC(=O)COc2ccccc2C(=O)c2cnn(-c3ccccc3)c2)cc1OC`: the inhibition is 6.29% (inactive). The figure for `CC(OC(=O)c1ccccc1NCCO)C(=O)Nc1ccnn1C(C)C` (centres undefined) is 92% (active).

In the case of `CCOc1ccc(C2C3=C(CCCC3=O)N(CC(=O)O)C3=C2C(=O)CCC3)cc1`, the inhibition was 39.2% (active).

With `Cc1cc(C)c(NC(=S)N2CCCC2C(=O)O)c(C)c1` (centres undefined), the inhibition is 0.88% (inactive). The figure for `Fc1ccc(/C=N/n2c(COc3ccccc3)n[nH]c2=S)cc1` is 2.47% (inactive); for `CC1=CC=CC2=N/C(=N\S(=O)(=O)c3ccc(F)cc3F)c3ccccc3CN12` it is 1.29% (inactive). The same measure for `Cc1ccc(NC(=O)CCCNC(=O)c2ccc(Cl)cc2)cc1S(=O)(=O)N1CCOCC1`: 1.07% (inactive); for `CCCCC(NS(=O)(=O)c1ccc(C)cc1)C(=O)Oc1ccc2c3c(c(=O)oc2c1)CCC3` (centres undefined): 61.7% (active).

On to `Cc1ccc(NC(=O)CN2CCc3ccccc3C2)cc1C`, for which the inhibition was 0.22% (inactive).

In the case of `N#Cc1c(N)n(CCOC(=O)c2ccc(Cl)cc2)c2nc3ccccc3nc12`, the inhibition was 69.1% (active).

As to `Cc1nc(-c2ccccc2)sc1-c1nnc(C2CC2)o1`, the inhibition was 18.1% (inactive). The figure for `FC(F)Oc1ccccc1NC(=S)Nc1cccc(Cl)c1Cl` is -0.26% (inactive); for `CCCc1c(C)nc2scc(-c3ccc(Cl)cc3)n2c1=O` it is 0.91% (inactive). The figure for `CCOCCCNC(=O)C(NC(=O)c1ccccc1O)c1ccccc1` (centres undefined) is 43.8% (active); for `Cc1ccc(C(=O)NNC(=O)OC(C)(C)C)c(Cl)c1` it is -0.17% (inactive); for `O=C(NCCCN1CCOCC1)c1ccccc1NS(=O)(=O)c1ccc(Br)cc1` it is 0.43% (inactive). As for `COc1ccc(C2=NN(c3ccccc3)C(c3cccs3)C2)cc1` (centres undefined), the inhibition was 113% (active).

`COc1cccc(NC(=O)CN(C)C(=O)CSC(=S)N2CCCC2)c1`: the inhibition is 3.18% (inactive). The same measure for `Cc1ccccc1/[N+]([O-])=C/c1ccncc1`: 0.03% (inactive); for `CCC1CCCCN1CCNC(=O)c1[nH]c(C)c(C(C)=O)c1C` (centres undefined): -2.24% (inactive); for `Cc1nc2ccccn2c(=O)c1NC(=O)c1cccs1`: 3.76% (inactive). For `O=C(Nc1ncc2c(n1)-c1ccccc1OC2)c1ccc(Cl)cc1`, the inhibition was 97.1% (active).

Turning to `CCCCn1c(O)c(N=NC(=O)Cn2c(C(F)(F)F)nc3ccccc32)c2ccccc21`, the inhibition was 3.68% (inactive). The figure for `OCCNc1nc2ccccc2n1-c1ncnc2sc3c(c12)CCC3` is 3.23% (inactive); for `Cc1cc(C)c2c(n1)sc1c(=O)n(-c3ccccc3)c(=O)[nH]c12` it is 38.8% (active); for `COc1ccc(-n2c(C)cc(C(=O)CN3C(=O)NC4(CCc5ccccc54)C3=O)c2C)cc1` (centres undefined) it is 1% (inactive). The figure for `CC(C)C(OC(=O)c1cccs1)C(=O)NC1CCCCC1` (centres undefined) is 3.33% (inactive); for `CCCc1cc(=O)[nH]c(SCC(=O)Nc2ccc(S(=O)(=O)N3CCCC3)cc2)n1` it is 1.25% (inactive).

`O=C(CSc1ncnc2c1oc1ccccc12)NC1CCCC1`: the inhibition is -1.09% (inactive). The figure for `Nc1ccc(C(=O)OCC(=O)NC2CCS(=O)(=O)C2)cc1[N+](=O)[O-]` (centres undefined) is -2.41% (inactive); for `CCCC/C=C/c1cccc2nncn12` it is 27.5% (active); for `O=C(Nc1c(-c2ccccc2)nc2c(Br)cc(Br)cn12)c1ccco1` it is 1.02% (inactive). The same measure for `CCCc1nc2oc3c(=O)[nH]cnc3c2c2c1COC(C)(C)C2`: 40.7% (active); for `Cc1occc(=O)c1OCc1c(Cl)cccc1Cl`: 2.61% (inactive); for `COc1cccc2cc(C(=O)N(C)C)c(=O)oc12`: -1.37% (inactive). The figure for `NC(=O)Cc1ccc2sc(-c3ccccc3)nc2c1` is 5.06% (inactive). With `COc1ccc(-c2cc(C(=O)n3cnc4ccccc43)c3ccccc3n2)cc1`, the inhibition was 113% (active). The same measure for `CCCCc1cc(=O)oc2cc(C)cc(OCc3nn[nH]n3)c12`: 183% (active).

Regarding `CCC(C)N(C(=O)COC(=O)c1nc(Cl)ccc1Cl)C1CCS(=O)(=O)C1` (centres undefined), the inhibition is 0.03% (inactive). The figure for `CCCCCn1c(SCCC(C)C)nc2c1c(=O)[nH]c(=O)n2C` is -1.96% (inactive); for `O=C(NCC1CC1)c1onc(CSc2ccccc2)c1C(=O)NCC1CC1` it is 3.54% (inactive).
